Data reported in PubChem BioAssay (Tox21).
Unmarked numbers belong to inactive results. Results filed as inconclusive are left out. Where a call stands in place of a potency, no number is given. Active and inactive are the calls of the source. Unless noted, the call rests on the fitted dose curve; in most records, active means well fitted curve in the direction sought with a large enough effect in the repeat runs; inconclusive means weak or mixed curves; inactive means no such curve, though single readings can be large; an effect the other way counts as inactive or inconclusive.

Legend:
[1] = qHTS assay to identify small molecule agonists of the estrogen receptor beta (ER-beta) signaling pathway - cell viability counter screen (AID 1259380); further: nearly all actives have a fitted effect of over 30% in size; further: potency means the concentration at half of the fitted maximal effect
How it was run: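 Cells used were ER-beta-UAS-bla HEK293T in medium with 2% charcoal-stripped FBS. They were treated for 16 hr at 37C. Viability came from CellTiter-Glo luminescence.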

[2] = qHTS assay to identify small molecule antagonists of the estrogen receptor beta (ER-beta) signaling pathway - cell viability counter screen (AID 1259382); further: series mostly up to about 92 µM; nearly all actives have a fitted effect of over 55% in size
How it was run: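 Agonist-stimulated (1nM E2) ER-beta-UAS-bla HEK293T cells are incubated with library compounds for 16 hr at 37C. Cell viability is then assessed in the reporter-assay wells by adding CellTiter-Glo and reading luminescence after 30 min.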

[3] = qHTS assay to identify small molecule agonists or antagonists of the thyroid stimulating hormone receptor (TSHR) signaling pathway - wild type cell line counter screen (AID 1259384; calls by dose curve)
How it was run: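 Wild-type HEK293 cells were plated 18 h at 37 C/5% CO2, pin-dosed with compound plus Ro20-1724 medium, held 30 min at room temperature, then given cAMP-d2 and anti-cAMP-cryptate; fluorescence was read after 1 h. Fifteen concentrations, triplicate.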

[4] = target: Thyrotropin receptor (Homo sapiens) (UniProt P16473); assay: qHTS assay to identify small molecule antagonists of the thyroid stimulating hormone receptor (TSHR) signaling pathway (AID 1259385; calls by dose curve; further: nearly all actives have a fitted effect of over 20% in size)
How it was run: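 TSHR-HEK293 cells were plated and held 18 h at 37C/5% CO2, then given compound plus Ro20-1724 and stimulated with TSH at 1.5 ng/mL final. After 30 min at room temperature, cAMP was detected with cAMP-d2/anti-cAMP-cryptate (1 h) by fluorescence.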

[5] = target: Progesterone receptor (Homo sapiens) (UniProt P06401); assay: qHTS assay to identify small molecule agonists of the progesterone receptor (PR) signaling pathway (AID 1346784; calls by dose curve; further: nearly all actives have a fitted effect of over 30% in size)
How it was run: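 Beta-lactamase reporter read-out: after 16 hr compound treatment at 37C and a further 2 hr at room temperature with LiveBLAzer B/G FRET substrate, fluorescence was measured in PR-UAS-bla HEK 293T cells grown in 2% charcoal-stripped serum.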

[6] = target: Progesterone receptor (Homo sapiens) (UniProt P06401); assay: qHTS assay to identify small molecule antagonists of the progesterone receptor (PR) signaling pathway (AID 1346795; active means well fitted inhibition curve with a large enough effect in the signal ratio in the repeat runs, not every such curve was filed as active; the % refers to the signal ratio)
How it was run: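 Read-out is fluorescence from the LiveBLAzer B/G FRET substrate, cleaved by a UAS-controlled beta-lactamase in PR-UAS-bla HEK293T cells after 16 hr exposure to compound plus 1 nM promegestone (final), followed by 2 hr at room temperature.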

[7] = qHTS assay to identify small molecule antagonists of the progesterone receptor (PR) signaling pathway - cell viability counter screen (AID 1346798);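 further: HEK293T PR-UAS-bla cells stimulated with the agonist R5020; series mostly up to about 92 µM; nearly all actives have a fitted effect of over 50% in size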
How it was run: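 HEK293T PR-UAS-bla, 2% charcoal-stripped FBS; 4 hr pre-plate; cpd + R5020, 16 h 37C; LiveBLAzer read first; then CellTiter-Glo 30 min RT, luminescence.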

[8] = qHTS assay to identify small molecule agonists of the progesterone receptor (PR) signaling pathway - cell viability counter screen (AID 1346799; calls by dose curve; further: nearly all actives have a fitted effect of over 45% in size)
How it was run: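 Luminescence from CellTiter-Glo, added after the beta-lactamase FRET read in the same wells, gave cytotoxicity in PR-UAS-bla HEK293T cells treated with compounds for 16 hr at 37C.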

[9] = qHTS assay to identify small molecule antagonists of the TGF-beta/Smad signaling pathway - cell viability counter screen (AID 1346824); further: nearly all actives have a fitted effect of over 50% in size; further: potency means the concentration at half of the fitted maximal effect
How it was run: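 SBE-bla HEK 293T cells were plated overnight at 37 C, then given compounds in DMSO plus TGF-beta1 (added as 0.25 ng/mL solution) for 5 hr. After the bla read, CellTiter-Glo was added to the same wells and luminescence read after 30 min at room temperature.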

[10] = qHTS assay to identify small molecule agonists of the TGF-beta/Smad signaling pathway - cell viability counter screen (AID 1346829); further: top concentration of the series differs between compounds; nearly all actives have a fitted effect of over 45% in size
How it was run: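 Same-well cytotoxicity: CellTiter-Glo added after the 2 hr room-temperature beta-lactamase substrate step, luminescence measured 30 min later; cells had 5 hr of compound at 37 C.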

[11] = qHTS assay to identify small molecule agonists of the TGF-beta/Smad signaling pathway (AID 1346859; active means well fitted activation curve with a large enough effect in the signal ratio in the repeat runs, not every such curve was filed as active; the % refers to the signal ratio; further: series mostly up to about 77 µM)
How it was run: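 SBE-bla HEK 293T, 4,000 cells/well, plated o/n; cpd in DMSO, 5 hr, 37 C/5% CO2; B/G FRET substrate 2 hr RT; ex 405, em 460/530 nm.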

[12] = target: Thyrotropin-releasing hormone receptor (Homo sapiens) (UniProt P34981); assay: qHTS assay to identify small molecule antagonists of the thyrotropin-releasing hormone receptor (TRHR) signaling pathway (AID 1346877; active means well fitted inhibition curve with a large enough effect in the repeat runs, not every such curve was filed as active; further: series mostly up to about 51 µM)
How it was run: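 Screening used HEK293 cells engineered with TRHR, with a brief 5 min room-temperature compound exposure preceding addition of TRH to 1 nM. The read-out was kinetic calcium-dye fluorescence, concentration-response from 15 doses in triplicate.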

[13] = target: Thyrotropin-releasing hormone receptor (Homo sapiens) (UniProt P34981); assay: qHTS assay to identify small molecule agonists of the thyrotropin-releasing hormone receptor (TRHR) signaling pathway (AID 1346891; calls by dose curve; further: series mostly up to about 58 µM)
How it was run: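 Intracellular calcium rise, read as fluorescence every second for 3 min, served as the agonist signal in dye-loaded HEK293 cells expressing TRHR; each compound ran at 15 concentrations in triplicate.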

[14] = Human pregnane X receptor (PXR) small molecule agonists, qHTS cell viability counter screen (AID 1346977); further: nearly all actives have a fitted effect of over 50% in size
How it was run: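 PXR-Luc HepG2, 2,000 cells/well, 5% charcoal-stripped FBS; 5hr settle; cpd 24hr, 37C/5% CO2; CellTiter-Fluor at 23hr, read 1hr later (fluorescence).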

[15] = Caspase-3/7 induction in HepG2 cells by small molecules, qHTS assay (AID 1346978); further: nearly all actives have a fitted effect of over 15% in size
How it was run: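 Wild-type HepG2 cells (2,000/well) were settled 5 h at 37 C, 5% CO2, then exposed to compounds in DMSO for 17 h. Caspase-3/7 activity was read by luminescence 30 min after adding Caspase-Glo 3/7 reagent at room temperature.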

[16] = Caspase-3/7 induction in CHO-K1 cells by small molecules, qHTS cell viability counter screen (AID 1346979); further: nearly all actives have a fitted effect of over 35% in size
How it was run: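 Cells (CHO-K1, wild type) are plated at 1,500 per well and incubated 5hr. Test compounds in DMSO are then pinned in, followed by 16hr at 37C and 5% CO2. Viability is read by CellTiter-Fluor fluorescence after 1hr.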

[17] = Caspase-3/7 induction in CHO-K1 cells by small molecules, qHTS assay (AID 1346980); further: nearly all actives have a fitted effect of over 15% in size
How it was run: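 Wild-type cells were seeded at 1,500 per well and settled 5 hr at 37 C, 5% CO2, then exposed to DMSO-dissolved compounds for 17 hr. Caspase-Glo 3/7 reagent was added, and luminescence was read after 30min at room temperature.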

[18] = qHTS assay to identify small molecule agonists of the estrogen receptor alpha (ER-alpha) signaling pathway in the presence of an antagonist - cell viability counter screen (AID 1259386);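 further: series mostly up to about 92 µM; cells exposed to compounds for 22 h at 37 °C before the viability read; nearly all actives have a fitted effect of over 30% in size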
How it was run: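 ICI-182,780 at 10.0nM final accompanies the compound titration (15 concentrations, 22hr, 37C) on VM7Luc4E2 cells. The CellTiter-Fluor fluorescence readout runs in the same wells as the luciferase assay.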

[19] = target: Estrogen receptor (Homo sapiens) (UniProt P03372); assay: qHTS assay to identify small molecule agonists of the estrogen receptor alpha (ER-alpha) signaling pathway in the presence of an antagonist (AID 1259383; calls by dose curve; further: top concentration of the series differs between compounds; nearly all actives have a fitted effect of over 15% in size)
How it was run: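 Using VM7Luc4E2 cells seeded 24hr before treatment, antagonist ICI-182,780 (10.0nM final) was added, followed by compounds at 15 concentrations. Plates incubated 22hr; ONE-Glo luminescence quantified reporter activity.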

Sequence of Thyrotropin-releasing hormone receptor (Homo sapiens) (P34981 whole entry, looked up): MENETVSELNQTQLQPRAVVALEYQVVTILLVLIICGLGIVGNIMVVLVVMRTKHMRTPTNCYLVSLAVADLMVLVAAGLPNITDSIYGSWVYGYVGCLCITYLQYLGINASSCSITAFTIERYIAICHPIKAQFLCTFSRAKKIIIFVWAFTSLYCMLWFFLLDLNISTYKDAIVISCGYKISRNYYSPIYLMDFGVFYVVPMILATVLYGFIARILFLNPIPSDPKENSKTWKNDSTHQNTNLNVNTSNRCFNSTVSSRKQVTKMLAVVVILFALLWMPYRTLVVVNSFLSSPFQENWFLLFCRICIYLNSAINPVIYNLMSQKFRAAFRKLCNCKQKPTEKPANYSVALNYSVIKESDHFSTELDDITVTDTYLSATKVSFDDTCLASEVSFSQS
Sequence of Thyrotropin receptor (Homo sapiens) (P16473 whole entry, looked up): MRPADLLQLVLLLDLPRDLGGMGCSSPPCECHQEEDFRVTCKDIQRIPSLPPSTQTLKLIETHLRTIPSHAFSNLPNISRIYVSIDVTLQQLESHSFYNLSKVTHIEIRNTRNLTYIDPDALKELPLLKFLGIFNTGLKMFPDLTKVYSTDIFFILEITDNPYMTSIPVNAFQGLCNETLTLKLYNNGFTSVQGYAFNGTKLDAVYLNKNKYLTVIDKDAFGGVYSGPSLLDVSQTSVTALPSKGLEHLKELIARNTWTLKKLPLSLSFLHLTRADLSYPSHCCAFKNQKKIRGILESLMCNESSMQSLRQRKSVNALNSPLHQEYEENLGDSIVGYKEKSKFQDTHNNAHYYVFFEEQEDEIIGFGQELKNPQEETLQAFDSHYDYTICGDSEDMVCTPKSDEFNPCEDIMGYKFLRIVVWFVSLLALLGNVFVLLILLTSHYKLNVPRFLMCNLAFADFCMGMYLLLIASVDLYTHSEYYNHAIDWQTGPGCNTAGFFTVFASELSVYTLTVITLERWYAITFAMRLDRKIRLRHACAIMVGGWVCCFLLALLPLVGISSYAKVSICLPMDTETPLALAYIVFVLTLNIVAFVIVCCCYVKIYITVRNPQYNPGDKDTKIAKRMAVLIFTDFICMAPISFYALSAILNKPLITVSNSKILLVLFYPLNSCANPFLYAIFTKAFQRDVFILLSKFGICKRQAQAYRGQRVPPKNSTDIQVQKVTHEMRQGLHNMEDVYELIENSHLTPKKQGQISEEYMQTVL
Sequence of Progesterone receptor (Homo sapiens) (P06401 whole entry, looked up): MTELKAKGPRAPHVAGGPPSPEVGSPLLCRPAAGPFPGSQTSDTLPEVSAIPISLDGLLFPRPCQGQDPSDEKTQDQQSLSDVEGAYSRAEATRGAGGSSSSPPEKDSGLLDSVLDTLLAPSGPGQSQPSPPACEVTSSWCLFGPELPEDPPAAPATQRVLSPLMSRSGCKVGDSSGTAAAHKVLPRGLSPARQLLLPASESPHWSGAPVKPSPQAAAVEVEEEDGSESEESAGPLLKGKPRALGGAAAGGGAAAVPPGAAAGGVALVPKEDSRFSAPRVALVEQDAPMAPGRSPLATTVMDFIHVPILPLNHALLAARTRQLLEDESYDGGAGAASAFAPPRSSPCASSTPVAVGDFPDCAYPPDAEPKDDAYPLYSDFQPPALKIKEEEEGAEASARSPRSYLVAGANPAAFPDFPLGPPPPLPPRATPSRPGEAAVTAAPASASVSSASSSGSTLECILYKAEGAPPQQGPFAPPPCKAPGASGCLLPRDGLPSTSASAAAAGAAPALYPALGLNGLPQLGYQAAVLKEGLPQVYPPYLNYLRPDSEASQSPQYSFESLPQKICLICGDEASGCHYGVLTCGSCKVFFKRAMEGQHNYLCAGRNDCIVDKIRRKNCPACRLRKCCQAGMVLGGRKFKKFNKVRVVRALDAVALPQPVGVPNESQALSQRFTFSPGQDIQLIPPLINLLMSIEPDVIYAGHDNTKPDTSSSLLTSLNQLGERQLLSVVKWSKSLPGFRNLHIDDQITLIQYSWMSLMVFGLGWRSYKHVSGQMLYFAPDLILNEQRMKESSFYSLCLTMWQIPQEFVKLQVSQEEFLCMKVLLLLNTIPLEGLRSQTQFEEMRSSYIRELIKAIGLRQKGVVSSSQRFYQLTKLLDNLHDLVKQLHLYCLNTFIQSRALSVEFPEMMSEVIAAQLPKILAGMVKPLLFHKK
Sequence of Estrogen receptor (Homo sapiens) (P03372 whole entry, looked up): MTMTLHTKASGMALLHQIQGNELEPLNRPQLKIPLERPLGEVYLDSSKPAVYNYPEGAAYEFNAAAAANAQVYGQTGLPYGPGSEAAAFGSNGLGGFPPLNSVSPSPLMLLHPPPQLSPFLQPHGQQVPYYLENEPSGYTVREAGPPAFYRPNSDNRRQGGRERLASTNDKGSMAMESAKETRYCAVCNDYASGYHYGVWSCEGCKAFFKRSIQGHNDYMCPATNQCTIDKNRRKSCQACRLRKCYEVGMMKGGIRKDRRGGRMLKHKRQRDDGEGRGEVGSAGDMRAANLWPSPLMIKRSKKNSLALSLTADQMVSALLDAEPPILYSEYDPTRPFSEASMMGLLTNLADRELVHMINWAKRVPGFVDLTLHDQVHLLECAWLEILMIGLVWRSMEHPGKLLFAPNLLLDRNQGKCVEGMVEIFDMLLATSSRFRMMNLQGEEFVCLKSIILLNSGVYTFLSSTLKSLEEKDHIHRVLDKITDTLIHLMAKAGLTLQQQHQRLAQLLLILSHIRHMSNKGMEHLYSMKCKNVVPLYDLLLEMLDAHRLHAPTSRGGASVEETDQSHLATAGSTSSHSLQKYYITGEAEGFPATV

Cc1cccc(C)c1C
Potency [1]: inactive
Potency [2]: inactive
Potency [3]: inactive
Potency [4]: inactive
outcome [5]: inactive
Potency [6]: inactive
Potency [7]: inactive
Potency [8]: inactive
Potency [9]: inactive
Potency [10]: inactive
outcome [11]: inactive
Potency [12]: inactive
Potency [13]: inactive
Potency [14]: inactive
Potency [15]: inactive
Potency [16]: inactive
Potency [17]: inactive

S=C1NC=NC2N=CNC12 (configuration not stated)
Potency [1]: 3.44 µM (active)
Potency [3]: inactive
Potency [4]: inactive
Potency [18]: inactive
outcome [5]: inactive
Potency [9]: 3.47 µM (active)
outcome [11]: inactive
Potency [12]: inactive
Potency [13]: inactive
Potency [14]: inactive
Potency [15]: inactive
Potency [17]: inactive

CC(=O)CC(N)=O
Potency [1]: inactive
Potency [2]: inactive
Potency [18]: inactive
outcome [5]: inactive
Potency [6]: inactive
Potency [7]: inactive
Potency [9]: inactive
Potency [10]: inactive
outcome [11]: inactive
Potency [12]: inactive
Potency [13]: inactive
Potency [14]: inactive
Potency [15]: inactive
Potency [16]: inactive
Potency [17]: inactive

CC(C)=CCC[C@H](C)CC=O
Potency [1]: inactive
Potency [2]: inactive
Potency [3]: inactive
Potency [4]: inactive
outcome [5]: inactive
Potency [6]: inactive
Potency [7]: inactive
Potency [8]: inactive
Potency [9]: inactive
Potency [10]: inactive
outcome [11]: inactive
Potency [14]: inactive
Potency [15]: inactive
Potency [17]: inactive

O=C1OC(O)C(C(Cl)Cl)=C1Cl (configuration not stated)
Potency [1]: 19.9 µM (active)
Potency [2]: inactive
Potency [3]: inactive
Potency [4]: inactive
Potency [18]: inactive
Potency [8]: inactive
Potency [9]: inactive
Potency [10]: inactive
outcome [11]: inactive
Potency [12]: inactive
Potency [13]: inactive
Potency [15]: inactive
Potency [17]: inactive

c1ccc(-c2ccccc2-c2ccccc2)cc1
Potency [1]: 68.6 µM (active)
Potency [19]: inactive
Potency [3]: inactive
Potency [18]: inactive
Potency [9]: inactive
outcome [11]: inactive
Potency [12]: inactive
Potency [13]: inactive
Potency [15]: inactive

Cc1ccc(C=O)cc1
Potency [1]: inactive
Potency [2]: inactive
Potency [3]: inactive
Potency [4]: inactive
Potency [18]: inactive
outcome [5]: inactive
Potency [7]: inactive
Potency [8]: inactive
Potency [10]: inactive
outcome [11]: inactive
Potency [12]: inactive
Potency [13]: inactive
Potency [14]: inactive
Potency [15]: inactive
Potency [17]: inactive

C=C[Si](C)(C)Cl
activity change, negative = cytotoxicity [1]: 0.271% [at 8.39 µM]
activity change, negative = cytotoxicity [2]: 6.43% [at 8.39 µM]
cAMP activity change [3]: -4.27% [at 8.39 µM, active compounds read high]
activity change, negative = inhibition [4]: 0.177% [at 8.39 µM]
activity change, negative = cytotoxicity [18]: 0.757% [at 8.39 µM]
activation [5]: 0.63% [at 8.39 µM]
activity change, negative = cytotoxicity [7]: -4.28% [at 8.39 µM]
activity change, negative = cytotoxicity [8]: -13.4% [at 8.39 µM]
viability change, negative = cytotoxic [9]: 9.11% [at 6.97 µM]
activity change, negative = cytotoxicity [10]: 9.12% [at 6.97 µM]
activation [11]: 0.312% [at 6.97 µM]
activity, negative = inhibition [12]: 2.56% [at 4.65 µM]
activation [13]: 0.0082% [at 5.23 µM]
activity change, negative = cytotoxicity [14]: 1.3% [at 8.39 µM]
caspase activation [15]: -0.0006% [at 8.39 µM]
activity change, negative = cytotoxicity [16]: 6.64% [at 8.39 µM]
caspase-3/7 activation [17]: 0.183% [at 8.39 µM]
